In PubChem BioAssay (NCI):
The panel holds about 83,000 compounds, 20% with a hit somewhere; the sample as a whole holds those more often.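 96-well plates, one dose, 48 hours. Percent growth reported; active if below 10.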 The source made the active and inactive calls.

These compounds were tested on HOP-92 NSCLC (assay: NCI-60 one-dose screen, 48 h (100 = growth as untreated, 0 = no growth, -100 = all killed)). Details: 10 µM unless noted.

Compound	growth
O=c1[nH]c(=O)n(Cc2ccc(F)cc2)cc1F	108% [50 µM] (inactive)
CC(=O)Nc1ccccc1-c1n[nH]c(=O)[nH]c1=O	-10.8% (active)
CCOC(=O)c1[nH]c2cc(Cl)ccc2c1[C@@H](C(=O)NC(C)(C)C)N(CC)C(=O)CCCCC#Cc1cccc2c1CN(C1CCC(=O)NC1=O)C2=O (stereo partly drawn)	6.15% (active)
NS(=O)(=O)c1ccc(C(=O)N/N=C(\CS(=O)(=O)c2ccccc2)c2cc3cc(Br)ccc3o2)cc1	77.2% (inactive)
O=C1Nc2ccc(Cl)cc2/C1=N/N=C(c1ccccc1)c1ccccc1	94.2% (inactive)
Cc1c(C(=O)Nc2nc(-c3ccccc3)cs2)nnn1-c1cccc2ccccc12	70.7% [50 µM] (inactive)
COc1ccc(NS(=O)(=O)c2ccc(-c3cnc(C4CC4)o3)cc2)cc1	63% (inactive)
O=c1[nH]c(-c2ccncc2)nc2sc3c(c12)CCCCCC3	-25.1% (active)
CC(C)OC1=C(Cl)C(=O)c2ccccc2C1=O	99.8% (inactive)
O=c1nc(NO)[nH]c(=O)n1Cc1ccccc1	-3.57% (active)
COc1c(O)c2c3c(c1OC)-c1ccccc1CC3N(S(=O)(=O)c1ccc(C)cc1)CC2 (stereo not drawn)	59.8% (inactive)
Fc1c[c-]c(-c2ccccn2)c(F)c1.Fc1c[c-]c(-c2ccccn2)c(F)c1.[Cl][Pt+].[Cl][Pt+].c1ccc([PH+](C[PH+](c2ccccc2)c2ccccc2)c2ccccc2)cc1	2.42% (active)
O=C(c1ccc2ncc(-c3nc(NC4CC4)ncc3F)n2c1)N1CCOCC1	-2.24% (active)
